These results are taken from PubChem BioAssay AID933 (National Center for Advancing Translational Sciences (NCATS), 2007).

For this assay, the target named is Thyrotropin receptor (Homo sapiens) (UniProt P16473). Kind of assay: Secondary Concentration-Response Assay for Agonists of the Thyroid Stimulating Hormone Receptor: HTRF Activity Detection.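 On activation: HEK 293 cells stably expressing human TSHR with RO 20-1724 phosphodiesterase inhibitor.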 The gist of the method: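 Orthogonal confirmation in a separate TSHR-transfected HEK 293 line: cells in medium with 10 % FCS and 100 uM RO 20-1724 got compound for 30 min at room temperature. cAMP was measured by HTRF (d2-cAMP/anti-cAMP antibody), 615/660 nm emission.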

The structures appear in SMILES notation. Results filed as inconclusive are left out. Where a call stands in place of a potency, no number is given. Values without a mark were called inactive. Activity calls are given as the source filed them. The call rests on the fitted dose curve; in most records, active means well fitted activation curve with a large enough effect in the signal ratio, with a control signal flat; inconclusive means small, poorly fitted or top-dose-only effect, or a change in a side signal; inactive means flat fitted curve, though single readings scatter; the % refers to the signal ratio.
Potency means the concentration at half of the fitted maximal effect.

Sequence of Thyrotropin receptor (Homo sapiens) (P16473 whole entry, looked up): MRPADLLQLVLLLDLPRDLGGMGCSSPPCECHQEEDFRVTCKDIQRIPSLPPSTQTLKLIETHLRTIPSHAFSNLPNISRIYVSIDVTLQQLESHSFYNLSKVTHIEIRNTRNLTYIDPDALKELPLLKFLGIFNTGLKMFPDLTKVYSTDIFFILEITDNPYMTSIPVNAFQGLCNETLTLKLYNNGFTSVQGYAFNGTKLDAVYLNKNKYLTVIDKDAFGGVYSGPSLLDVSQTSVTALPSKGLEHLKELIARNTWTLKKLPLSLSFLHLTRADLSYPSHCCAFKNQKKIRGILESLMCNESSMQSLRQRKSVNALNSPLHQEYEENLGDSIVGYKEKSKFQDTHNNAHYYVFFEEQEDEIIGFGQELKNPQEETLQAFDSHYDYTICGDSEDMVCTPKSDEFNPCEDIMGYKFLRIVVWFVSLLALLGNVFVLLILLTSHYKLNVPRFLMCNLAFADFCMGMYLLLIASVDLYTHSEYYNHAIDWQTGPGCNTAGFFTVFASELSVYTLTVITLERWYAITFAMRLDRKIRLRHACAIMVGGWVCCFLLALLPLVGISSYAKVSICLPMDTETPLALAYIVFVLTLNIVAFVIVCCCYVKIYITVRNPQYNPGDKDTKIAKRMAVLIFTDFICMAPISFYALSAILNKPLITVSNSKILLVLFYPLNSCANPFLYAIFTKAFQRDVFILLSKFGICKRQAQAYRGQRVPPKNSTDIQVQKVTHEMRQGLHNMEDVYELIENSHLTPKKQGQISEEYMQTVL

As to `COc1ccc(CN2C(=O)c3ccccc3NC2c2ccc(OC)c(COc3ccc(NC(C)=O)cc3)c2)cc1` (stereo not drawn), the Potency is 3.16 µM (active). Regarding `CC(c1ccco1)N(C(=O)c1ccc(Cl)s1)c1ccccn1` (stereo not drawn), the activation was 0.422% [at 0.00035 µM].

As to `CC1(C)c2ccccc2N2CC(=O)NC21/C=C/c1ccco1` (stereo not drawn), the activation was 1.29% [at 0.00035 µM]. For the molecule `O=C1c2ccccc2NC(c2ccc(O)cc2)N1Cc1ccco1` (stereo not drawn), the Potency result was “inactive”.

On to `CCN(c1ccccc1)S(=O)(=O)c1ccc(Oc2ccc(-n3ccnc3)cc2)nc1`, for which the activation was 0.254% [at 0.00035 µM]. With `COc1ccc(C2Nc3ccccc3C(=O)N2Cc2ccccc2)cc1COc1cccc(Cl)c1` (stereo not drawn), the Potency result was “inactive”. Regarding `COC(=O)COc1ccc(Cl)cc1C1Nc2ccccc2C(=O)N1c1ccc(OC)cc1` (stereo not drawn), the Potency entry is “inactive”. Consider `Cc1nn(C)c(C)c1S(=O)(=O)N(CC(=O)Nc1ccccn1)c1ccc(C(C)C)cc1`, for which the activation is -0.155% [at 0.00035 µM]. Turning to `COc1cccc2cc(C(=O)N(Cc3cccs3)Cc3cccs3)c(=O)oc12`, the Potency result is “inactive”. On to `COc1ccc(C2Nc3ccccc3C(=O)N2CCc2ccc(Cl)cc2Cl)cc1COc1ccc(NC(C)=O)cc1` (stereo not drawn), for which the Potency result is “inactive”. Still for that read-out and setting: the same measure for `COc1ccc(C2Nc3ccccc3C(=O)N2Cc2ccco2)cc1COc1ccccc1F` (stereo not drawn): “inactive”; for `COc1ccc(C2Nc3ccccc3C(=O)N2Cc2ccccc2OC)cc1COc1ccc(NC(C)=O)cc1` (stereo not drawn): “inactive”.

With `CCC(C)(C)n1nnnc1CN(Cc1ccco1)Cc1cc2cc3c(cc2[nH]c1=O)OCO3`, the activation is 0.108% [at 0.00035 µM].
